# Reference: PubChem BioAssay (NCI)
# About 83,000 compounds went through this panel and 20% of them were active in at least one assay; those are over-represented in the sample as a whole.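 Interpretation: 100, growth as untreated; towards 0, rising growth inhibition; 0, no net growth; 0 to -100, cell death. Compounds scoring below 10 were considered active.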 A number with no mark means an inactive call. Calls of active or inactive are those of the source.
# Test system: SW-620 colon
# Assay: NCI-60 one-dose screen, 48 h (100 = growth as untreated, 0 = no growth, -100 = all killed)
# Conditions: 10 µM unless noted
# Method: Growth inhibition of the SW-620 human tumor cell line is measured as a screen for anti-cancer activity. Cells are grown in 96 well plates and exposed to the test compound for 48 hours. Compounds are tested at a single concentration, which is 10^-5 M for most compounds. The reported endpoint is percent growth (GI% or GIPRCNT), where numbers from 0 - 100% represent growth inhibition, and numbers from -100% - 0 represent cell death. For example, a value of 40 represents 60% growth inhibition. A value of 0 means no net growth occurred over the course of the experiment. A value of -40 indicates 40% of cells at the beginning of the experiment died by the end of the experiment. A value of -100 means all cells are dead at the end of the experiment.
# NCI-60 Human Tumor Cell Lines Screen was performed using the standard one-dose NCI protocol, which is described in more detail at https://dtp.cancer.gov/discovery_development/nci-60/default.htm.
# Compounds with GIPRCNT values below 10 were considered active. Activity score was based on GIPRCNT using the following formula: […]
# Score is 0 for GIPRCNT values of 100 or above, 50 for GIPRCNT values of 0, and 100 for GIPRCNT values of -100.
row,Compound,growth
1,COc1ccc2c(c1)C(C)Cc1c(N(C)C)ncnc1N2C (stereo not given),21.4%
2,Cc1c(C(=O)NCc2ccccc2)[n+](=O)c2cc(F)ccc2n1[O-],107%
3,Cn1c(=O)c2c(nc3n2CCN(CCc2ccc(OCCN4CCOCC4)cc2)C3)n(C)c1=O,105%
4,CCNC(=O)C1CCCN1C(=O)C(CCCN=C(N)N)NC(=O)C(CC(C)C)NC(=O)C(CC(C)C)NC(=O)C(Cc1ccc(O)cc1)NC(=O)C(CO)NC(=O)C(Cc1c[nH]c2ccccc12)NC(=O)C(Cc1cnc[nH]1)NC(=O)C1CCC(=O)N1 (stereo not given),89.4%
5,O=C(c1ccncc1)N1N=C(c2ccc(Cl)cc2)CC1c1c[nH]c2ccccc12 (stereo not given),96%
6,COc1ccc(/C=C/C(=O)c2ccc(NC(=O)CN3CCN(c4cc5c(cc4F)c(=O)c(C(=O)O)cn5C4CC4)CC3)cc2)cc1,113%
7,C=C1C(=O)O[C@H]2[C@H]1CC/C(COC(=O)NCc1ccc(OC)cc1)=C\CC[C@@]1(C)O[C@@H]21,1.83% (active)
8,O=c1[nH]c(-c2cn(-c3ccc(Cl)cc3)nn2)nc2ccccc12,94.4%
9,COC(=O)CCCCCN=Cc1c(O)c(O)c(C(C)C)c2cc(C)c(-c3c(C)cc4c(C(C)C)c(O)c(O)c(C=NCCCCCC(=O)OC)c4c3O)c(O)c12,20.2%
10,COc1ccc(NC(=O)CSc2nc3ccc(Cl)cc3c(=O)n2-c2ccccc2C(F)(F)F)c(OC)c1OC,94%
11,CCCCCCc1nc2c(c(C)nn2-c2ccccc2)c2c1CCCCC2,101%
12,Clc1nc(Cl)c2ncn(C/C=C/Cn3cnc4c(Cl)nc(Cl)nc43)c2n1,45%
13,Nc1nc(-c2ccccc2)cs1,108%
14,O=S(=O)(NCCNc1nccc(-c2c(-c3ccccc3)nc3sccn23)n1)c1ccc(O)cc1,30%
15,COc1ccc(/C=C/C(=O)c2cc(OC)c(OC)c(OC)c2)cc1OCc1cn(Cc2ccc(F)cc2)nn1,15.4%
16,CN(C)C/C=C/C(=O)Nc1cc2c(Nc3ccc(F)c(Cl)c3F)ncnc2cc1OCCOC(F)F,3.09% (active)
17,Nc1ccc(S(=O)(=O)c2ccc(Cl)cc2)cc1,94.1%
18,Nc1nc(-c2cc3ccccc3o2)cc(=O)c(=O)[nH]1,102%
19,CCOC(=O)c1ccccc1NC(c1ccccc1)c1ccc2cccnc2c1O (stereo not given),37.5%
20,COc1cc(OC)c(C(=O)/C=C/c2cccc(C#N)c2)c(OC)c1,6.58% (active)

row,Compound,growth
1,COc1cc(CNC(=O)CSc2nc3ccccc3c(=O)n2Cc2cc(OC)c(OC)c(OC)c2)cc(OC)c1OC,109%
2,CCC(c1ccc(OC)cc1)C(CC)c1ccc(OCC[N+](C)(C)C)cc1 (stereo not given),70.6%
3,COc1ccc2c(c1)NC(=O)CN2c1nc(C)nc2ccccc12,22%
4,Clc1ccc(/C=C/c2nc(N3CCOCC3)c3nc(Cl)c(Cl)cc3n2)cc1,114%
5,CN(C)c1ncc(-c2ccc(C(F)(F)F)cc2)c(NC2CCCCCC2)n1,58.1%
6,COc1cccc(-c2nc3sccn3c2-c2ccnc(NCCNS(=O)(=O)c3ccccc3)n2)c1,106%
7,Cn1c(C(N)=O)cc2c1-c1nc(NC3CCCCC3)ncc1CCC2,89.7%
8,Cc1ccc(C2=NN(c3ccc(S(=O)(=O)NC(=O)NCc4ccccc4)cc3)C(c3ccc(N(C)C)cc3)C2)c(C)c1 (stereo not given),59.5%
9,CC(=O)Oc1cccc(OC(C)=O)c1OC(C)=O,114%
10,COc1cc(C(=O)CCCl)ccc1O,103%
11,COC(=O)[C@H]1[C@H](OC)[C@@H](OC(=O)/C=C/c2ccncc2)CC2CN3CCc4c([nH]c5cc(OC)ccc45)[C@@H]3C[C@@H]21 (stereo not given in full),74%
12,O=C(O)Cc1ccc2c(c1)Cc1cccnc1O2,106%
13,CCCOC(=O)C1(O)CCCC1,104%
14,Clc1nc2ccccc2nc1CI,36.3%
15,C=CCOc1ccc(/C(O)=C2\C(=O)C(=O)N(c3nccs3)C2c2ccccc2F)cc1 (stereo not given),103%
16,O=C(N/N=C/c1c(Cl)cccc1Cl)c1ccccc1Nc1ccnc(C(F)(F)F)c1,86.3%
17,CC(=O)Nc1nc(C(=O)N2N=C(C)/C(=C/c3cccs3)C2=O)cs1,110%
18,CCOC(=O)CC(C#N)(CC(=O)OCC)C(=O)OCC,108%
19,Nc1ccccc1C#C/C=C\C#Cc1cccc(O)c1,32.4%
20,COc1ccc(/C=C\c2cc(OC)c(OC)c(OC)c2)c(NS(=O)(=O)c2ccc(C(C)(C)C)cc2)c1O,31.7%
